From the supplement of paper PMC8728848
This is one part of a sample in which the strongest signals are shown more often than they occur.

Assays:
Experiment in all cases: glycan array binding signal (z-score within array); higher = stronger binding
Conditions in all cases: glycan notation: IUPAC condensed, linker removed
Fuc(a1-2)Gal(b1-3)GalNAc = molecular target: Fuc(a1-2)Gal(b1-3)GalNAc
How it was run: (§1)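 Arrays were curated from the Consortium for Functional Glycomics database, 3228 in total, and kept only where the protein sequence was available. Binding is expressed as a within-array Z-score. This score was averaged across arrays of the same protein sequence at different concentrations or buffers and across linkers, and negative values can be read as non-binding.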

Fuc(a1-2)Gal(b1-3)GlcNAc = molecular target: Fuc(a1-2)Gal(b1-3)GlcNAc
How it was run: as §1

[1] = molecular target: Fuc(a1-2)Gal(b1-3)[Fuc(a1-4)]GlcNAc(b1-2)Man(a1-3)[Fuc(a1-2)Gal(b1-3)[Fuc(a1-4)]GlcNAc(b1-2)Man(a1-3)]Man(b1-4)GlcNAc(b1-4)GlcNAc
How it was run: as §1

[2] = molecular target: Fuc(a1-2)Gal(b1-3)[Fuc(a1-4)]GlcNAc(b1-3)[Fuc(a1-3)[Gal(b1-4)]GlcNAc(b1-6)]Gal(b1-4)Glc
How it was run: as §1

Fuc(a1-2)Gal(b1-4)Glc = molecular target: Fuc(a1-2)Gal(b1-4)Glc
How it was run: as §1

[3] = molecular target: Fuc(a1-2)Gal(b1-4)[Fuc(a1-3)]GlcNAc(b1-3)[Neu5Ac(a2-6)Gal(b1-4)GlcNAc(b1-6)]Gal(b1-4)Glc
How it was run: as §1

[4] = molecular target: Fuc(a1-2)Gal6S(b1-4)Glc6S
How it was run: as §1

[5] = molecular target: Fuc(a1-2)[Gal(a1-3)]Gal(b1-3)GalNAc(b1-3)Gal(a1-4)Gal(b1-4)Glc
How it was run: as §1

[6] = molecular target: Fuc(a1-2)[Gal(a1-4)]Gal(b1-4)GlcNAc
How it was run: as §1

[7] = molecular target: Fuc(a1-2)[GalNAc(a1-3)]Gal(b1-3)GlcNAc
How it was run: as §1

[8] = molecular target: Fuc(a1-2)[GalNAc(a1-3)]Gal(b1-4)GlcNAc
How it was run: as §1

[9] = molecular target: Fuc(a1-2)[GalNAc(a1-3)]Gal(b1-4)GlcNAc(b1-2)Man
How it was run: as §1

[10] = molecular target: Fuc(a1-3)[Gal(b1-4)]GlcNAc(b1-6)GalNAc
How it was run: as §1

[11] = molecular target: Fuc(a1-3)[Gal(b1-4)]GlcNAc6S
How it was run: as §1

[12] = molecular target: Gal(a1-3)Gal(b1-4)GlcNAc(b1-3)GalNAc
How it was run: as §1

[13] = molecular target: Gal(a1-3)Gal(b1-4)[Fuc(a1-3)]GlcNAc(b1-2)Man(a1-3)[Gal(a1-3)Gal(b1-4)[Fuc(a1-3)]GlcNAc(b1-2)Man(a1-6)]Man(b1-4)GlcNAc(b1-4)GlcNAc
How it was run: as §1

Gal(a1-4)Gal(b1-4)Glc = molecular target: Gal(a1-4)Gal(b1-4)Glc
How it was run: as §1

[14] = molecular target: Gal(b1-3)GlcNAc(b1-3)Gal(b1-4)Glc
How it was run: as §1

[15] = molecular target: Gal(b1-3)GlcNAc(b1-3)Gal(b1-4)[Fuc(a1-3)]GlcNAc(b1-6)[Gal(b1-3)GlcNAc(b1-3)]Gal(b1-4)Glc
How it was run: as §1

[16] = molecular target: Gal(b1-3)[Neu5Ac(a2-6)]GlcNAc(b1-4)Gal(b1-4)Glc
How it was run: as §1

[17] = molecular target: Gal(b1-4)GlcNAc(a1-6)Gal(b1-4)GlcNAc
How it was run: as §1

[18] = molecular target: Gal(b1-4)GlcNAc(b1-2)[Gal(b1-4)GlcNAc(b1-4)]Man(a1-3)[Gal(b1-4)GlcNAc(b1-2)Man(a1-6)]Man(b1-4)GlcNAc(b1-4)GlcNAc
How it was run: as §1

[19] = molecular target: Gal(b1-4)GlcNAc(b1-3)Gal(b1-4)GlcNAc(b1-2)Man(a1-3)[Gal(b1-4)GlcNAc(b1-3)Gal(b1-4)GlcNAc(b1-2)Man(a1-6)]Man(b1-4)GlcNAc(b1-4)GlcNAc
How it was run: as §1

[20] = molecular target: Gal(b1-4)GlcNAc(b1-3)Gal(b1-4)GlcNAc(b1-3)Gal(b1-4)GlcNAc(b1-2)Man(a1-3)[Gal(b1-4)GlcNAc(b1-3)Gal(b1-4)GlcNAc(b1-3)Gal(b1-4)GlcNAc(b1-2)Man(a1-6)]Man(b1-4)GlcNAc(b1-4)GlcNAc
How it was run: as §1

[21] = molecular target: Gal(b1-4)GlcNAc(b1-3)Gal(b1-4)GlcNAc(b1-3)Gal(b1-4)GlcNAc(b1-2)[Gal(b1-4)GlcNAc(b1-3)Gal(b1-4)GlcNAc(b1-3)Gal(b1-4)GlcNAc(b1-6)]Man(a1-6)[Gal(b1-4)GlcNAc(b1-3)Gal(b1-4)GlcNAc(b1-3)Gal(b1-4)GlcNAc(b1-2)Man(a1-3)]Man(b1-4)GlcNAc(b1-4)[Fuc(a1-6)]GlcNAc
How it was run: as §1

[22] = molecular target: Gal(b1-4)GlcNAc(b1-3)Gal(b1-4)GlcNAc(b1-3)Gal(b1-4)GlcNAc(b1-3)Gal(b1-4)GlcNAc(b1-2)[Gal(b1-4)GlcNAc(b1-3)Gal(b1-4)GlcNAc(b1-3)Gal(b1-4)GlcNAc(b1-3)Gal(b1-4)GlcNAc(b1-6)]Man(a1-6)[Gal(b1-4)GlcNAc(b1-3)Gal(b1-4)GlcNAc(b1-3)Gal(b1-4)GlcNAc(b1-3)Gal(b1-4)GlcNAc(b1-2)Man(a1-3)]Man(b1-4)GlcNAc(b1-4)[Fuc(a1-6)]GlcNAc
How it was run: as §1

[23] = molecular target: Gal(b1-4)GlcNAc(b1-3)Gal(b1-4)GlcNAc(b1-3)Gal(b1-4)GlcNAc(b1-3)Gal(b1-4)GlcNAc(b1-3)Gal(b1-4)GlcNAc(b1-2)[Gal(b1-4)GlcNAc(b1-3)Gal(b1-4)GlcNAc(b1-3)Gal(b1-4)GlcNAc(b1-3)Gal(b1-4)GlcNAc(b1-3)Gal(b1-4)GlcNAc(b1-6)]Man(a1-6)[Gal(b1-4)GlcNAc(b1-3)Gal(b1-4)GlcNAc(b1-3)Gal(b1-4)GlcNAc(b1-3)Gal(b1-4)GlcNAc(b1-3)Gal(b1-4)GlcNAc(b1-2)Man(a1-3)]Man(b1-4)GlcNAc(b1-4)[Fuc(a1-6)]GlcNAc
How it was run: as §1

B1: rCnSL-proA (Clitocybe nebularis) (protein)
chain: AAFFSLVVLLALLPFGIHASALPSTELTPRVNPNLPGPNDVFVGFRGTNNIVGAIYEKDGIKDTPLNNGADAEMGPGSYITDGLFTARIFASGSAGNNPGTTATVCKIYASGVQWRGAPKGYIPVAYFGNGPTAEQRRQTYLRTLGLPGTAIRFGNLNTNPGQGPTAPRQMVVPPGPLRSLLKASCFPAADTRLPQTLHYFEKRVDWNIITAADSQTWGH
- glycan array binding signal (z-score) (Fuc(a1-2)Gal(b1-3)GalNAc): -0.318
- glycan array binding signal (z-score) (Fuc(a1-2)Gal(b1-3)GlcNAc): -0.622
- glycan array binding signal (z-score) [1]: 6
- glycan array binding signal (z-score) [2]: -0.573
- glycan array binding signal (z-score) (Fuc(a1-2)Gal(b1-4)Glc): -0.272
- glycan array binding signal (z-score) [3]: -0.085
- glycan array binding signal (z-score) [4]: -0.281
- glycan array binding signal (z-score) [5]: -0.278
- glycan array binding signal (z-score) [6]: 0.128
- glycan array binding signal (z-score) [7]: 0.497
- glycan array binding signal (z-score) [8]: -0.387
- glycan array binding signal (z-score) [9]: -0.723
- glycan array binding signal (z-score) [10]: 0.153
- glycan array binding signal (z-score) [11]: 0.115
- glycan array binding signal (z-score) [12]: -0.161
- glycan array binding signal (z-score) [13]: 3.75
- glycan array binding signal (z-score) (Gal(a1-4)Gal(b1-4)Glc): -0.307
- glycan array binding signal (z-score) [14]: -0.329
- glycan array binding signal (z-score) [15]: 0.293
- glycan array binding signal (z-score) [16]: -0.459
- glycan array binding signal (z-score) [17]: 3.94
- glycan array binding signal (z-score) [18]: 0.465
- glycan array binding signal (z-score) [19]: 5.99
- glycan array binding signal (z-score) [20]: 4.45
- glycan array binding signal (z-score) [21]: 4.11
- glycan array binding signal (z-score) [22]: 4.64
- glycan array binding signal (z-score) [23]: 3.94
